Assay outcomes from PubChem.
PKM2 act: qHTS Assay for Activators of Human Muscle isoform 2 Pyruvate Kinase; purified PKM2, Kinase-Glo ATP luminescence, activation; response scale: 0% is enzyme alone, no compound; Pyruvate kinase PKM (Homo sapiens), P14618; hit rate 0.34% among 260,000; Potency, µM (top dose mostly 57.5 µM), without a hit: top-dose activation, actives largely listed as activators; also: potency is read from the fitted curve at half-maximal effect; % is scaled to controls: 0 for no effect and ±100 for the full control effect; nearly all actives have a fitted effect of over 55% in size
Target sequence (P14618 whole entry, looked up, canonical isoform): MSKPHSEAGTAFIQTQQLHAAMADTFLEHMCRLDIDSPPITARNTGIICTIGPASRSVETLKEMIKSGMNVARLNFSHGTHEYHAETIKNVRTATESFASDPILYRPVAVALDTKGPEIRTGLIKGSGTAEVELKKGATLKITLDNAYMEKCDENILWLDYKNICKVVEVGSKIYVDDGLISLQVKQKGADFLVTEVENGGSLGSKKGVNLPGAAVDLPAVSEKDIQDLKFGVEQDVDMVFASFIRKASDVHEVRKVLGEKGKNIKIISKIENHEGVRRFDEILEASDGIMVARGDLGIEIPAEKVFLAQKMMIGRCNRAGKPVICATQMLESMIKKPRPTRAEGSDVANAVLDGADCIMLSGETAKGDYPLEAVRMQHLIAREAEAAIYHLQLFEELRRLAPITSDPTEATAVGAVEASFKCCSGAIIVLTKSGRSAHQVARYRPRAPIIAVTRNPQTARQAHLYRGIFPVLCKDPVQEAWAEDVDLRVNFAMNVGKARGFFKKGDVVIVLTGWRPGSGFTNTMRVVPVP
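hPK-M2, >95% pure; 0.1 mM ADP / 0.5 mM PEP final; imidazole pH7.2 buffer w/ 7 mM MgCl2, 50 mM KCl; 1 h RT; Kinase-Glo lum. Intermediate enzyme activity for dual inhibitor/activator qHTS.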
USP2a inh: qHTS Assay for Inhibitors of Ubiquitin-specific Protease USP2a Using CHOP2 as the Reporter; Ubiquitin carboxyl-terminal hydrolase 2 (Homo sapiens), O75604; USP2 core, Ub-CHOP2 coupled fluorogenic reporter, 485/531; Potency, µM (top dose mostly 38.3 µM), for inactives: top-dose activity change, negative = inhibition, usual class: inhibitors; hit rate 0.01% among 330,000; AID 463254, 2010;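 also: potency is read from the fitted curve at half-maximal effect; plate controls were DMSO wells for no effect and full inhibition by NEM control for full effect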
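Cell-free coupled assay: 10nM USP2 core preincubated 30min RT with compound in Tris-HCl pH 8.0/CaCl2/CHAPS buffer, then 25nM Ub-CHOP2 and 25nM reporter substrate; fluorescence (Ex 485/Em 531) read after 60min RT, normalized to NEM inhibition, concentration-response curves fitted.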
Pin1 inh: qHTS Assay to Find Inhibitors of Pin1. AID 504891, 2011. hit rate 0.009% among 390,000. Peptidyl-prolyl cis-trans isomerase NIMA-interacting 1 (Homo sapiens), Q13526. Pin1 FP peptide displacement, HiFluor488, 10 min. Potency, µM (highest dose often 115 µM), without a hit: top-dose activity, negative = inhibition, most hits filed as inhibitors; active = well fitted inhibition curve with a large enough effect in the polarisation, with a control signal flat, not every such curve was filed as active; inconclusive = small, poorly fitted or top-dose-only effect, or effect the other way, or a change in a side signal; inactive = no such curve, though single readings can be large or run the other way; the % refers to the polarisation; also: potency is read from the fitted curve at half-maximal effect; % is scaled to controls: 0 for no effect and ±100 for the full control effect
a7 integrin act: qHTS for Activators of Integrin-Mediated Alleviation for Muscular Dystrophy; Potency, µM (highest dose often 38.3 µM), for inactives: top-dose activation, most hits filed as activators; hit rate 0.064% among 350,000; AID 624291, 2012; alpha7betagal myoblasts, beta-gal FDG fluorescence, 48 h;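 also: potency is read from the fitted curve at half-maximal effect; 100% = response of the positive control SU9516; nearly all actives have a fitted effect of over 60% in size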
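Alpha7betagal+/- myoblasts (passage 13) were plated 16-24 hr, then exposed to compounds (1:260 dilution of DMSO stock) for 48 hours at 37C. After MPER lysis, β-galactosidase reporter activity was read as FDG fluorescence (ex 480/em 540) after 30 minutes.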
ClpP mod: qHTS Assay for Activators of ClpP. ATP-dependent Clp protease proteolytic subunit (Bacillus subtilis (strain 168)), P80244. purified B. subtilis ClpP, FRET peptide cleavage, 20 min. Potency, µM (top dose mostly 57.5 µM), without a hit: at the top dose activity change, negative = active. hit rate 1.9% among 340,000. AID 651965, 2013; active = well fitted falling curve with a large enough effect; inconclusive = small, poorly fitted or top-dose-only effect; inactive = no such curve, though single readings can be large or run the other way; also: potency is read from the fitted curve at half-maximal effect; the source files actives as falling curves though it sought activators and does not explain the sign; nearly all actives have a fitted effect of over 65% in size
Target sequence (P80244 whole entry, looked up): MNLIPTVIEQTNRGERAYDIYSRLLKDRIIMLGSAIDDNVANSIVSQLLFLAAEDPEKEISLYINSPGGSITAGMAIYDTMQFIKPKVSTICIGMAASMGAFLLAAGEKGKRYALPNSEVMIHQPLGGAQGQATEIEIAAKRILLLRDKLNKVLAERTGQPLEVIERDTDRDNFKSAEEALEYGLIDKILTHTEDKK
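Buffer: 100 mM Tris/HCl pH8, 100 mM KCl, 0.05% low protease BSA, 2.5% glycerol, 0.01% Tween-20. ClpP 10 microg/mL final; 20 min RT; delta FRET normalized to ADEP and DMSO controls.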
IL-2 act: qHTS of IL-2 Activators. IL-2 activation reporter assay, cell-based qHTS; stimulated with anti-CD3/CD4/CD28 beads; in transgenic mouse T cells. hit rate 0.065% among 360,000. activation, % (series mostly up to about 46 µM); in the data active = activation above about 50%; inconclusive = mostly about 30% to 49%; also: 0% is about no effect
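First, unstimulated transgenic mouse T cells were exposed to compound for 60 min. Next, anti-CD3/anti-CD4-coated beads with anti-CD28 were added. Finally, after 18 h at 37 degrees C, EGFP and DsRed were imaged.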
* hit, by the source's call; ? = inconclusive; / = no result given; [ ] = another dose, or the depositor's remark. The list is not random: actives were taken first. Their share in the collection is about 1.9%. Unless noted, calls follow the shape of the dose curve; as a rule, active = well fitted curve in the direction sought with a large enough effect; inconclusive = small, poorly fitted or top-dose-only effect, or another doubt; inactive = no such curve, though single readings can be large; an effect the other way counts as inactive or inconclusive.

SMILES	PKM2 act	USP2a inh	Pin1 inh	a7 integrin act	ClpP mod	IL-2 act
O=[S+]([O-])(c1ccc2c(c1)OCCO2)N1CCN([S+](=O)([O-])c2c(F)cc(F)cc2Br)CC1	/	/	-3%	/	/	/
CC(=O)N=c1sccn1CC(O)c1ccc(Br)cc1 (stereo not given)	-2%	-1%	7%	6%	-2%	-3
CC(C)(C)OC(=O)Cc1nnc(C(C(=O)OCc2ccccc2)c2ccccc2)s1 (stereo not given)	/	/	-2%	/	/	/
Cc1cc(N2CCN(c3ccccn3)CC2)n2cc(-c3ccccc3)nc2n1	2%	4%	18%	6%	28µM*	-2
CC(C)CCNC(=O)Cn1c(SCc2cccc(F)c2)nc2ccncc21	/	/	-2%	/	-19%	/
CCOc1ccc(-c2csc(NC(=O)CSC3=NC(=O)CN3C(C)=O)n2)c2ccccc12	?	3%	-1%	?	0%	1
COc1ccc(S(=O)(=O)Nc2cc(C)ccn2)cc1	1%	-3%	-1%	-7%	14µM*	-1
CCc1ccc(OCC(=O)Nc2ccc(-c3cc4ccccc4oc3=O)c(OC)c2)cc1	2%	-2%	15%	-10%	35µM*	-1
CC(C)(C)C1CCc2c(sc(NC(=O)CCC(=O)O)c2C(=O)Nc2ccccc2C(F)(F)F)C1 (stereo not given)	/	/	/	/	-4%	/
COc1cc(OC)cc(-c2nnc3n2N=C(c2ccc(OC)cc2OC)CS3)c1	/	/	24%	/	/	/
O=c1cc(CN2CCOCC2)c2cc(Cl)c(O)cc2o1	1%[0.46 µM]	2%	-5%	1%	4%	0
CCOC(=O)C1(Cc2ccccc2)CCN(Cc2cccn2-c2nccs2)CC1	1%	3%	4%	-16%	4.5µM*	-7
COC(=O)c1cc2ccccc2c(-c2c(OC)c(C(=O)OC)cc3ccccc23)c1OC	-3%	0%	?	-42%	25µM*	-5
CC(C)CCSc1nc(N)c(C#N)cc1C#N	-7%	0%	?	3%[7.66 µM]	32µM*	2
CCOC(=O)c1ccc(NC(=O)c2ccc3c(c2)c(C)c(C)n3Cc2ccc(F)cc2)cc1	/	/	6%	/	18µM*	/
O=C(Nc1cc(-c2ccc(F)c(F)c2)no1)c1ccccc1F	/	/	2%	/	5%	/
Cc1ccc2nnc(Cl)n2n1	9%	1%	6%	19%	?	0
Cc1ccc(NC2=C/C(=N/S(=O)(=O)c3cccs3)c3ccccc3C2=O)cc1	-3%	2%	-12%	-62%	-19%	-1
CCc1cc2c3c(c(=O)oc2cc1OC)CCCC3	-2%	1%	?	13%	35µM*	1
Cc1nc(-c2coc3cc(OCC(=O)O)ccc3c2=O)cs1	-5%	0%	0%	3%	35µM*	-2
CCCCc1cc(=O)oc2cc(C)c3c(C)coc3c12	/	/	9%	/	28µM*	/
Cn1c(=O)c(-c2ccccc2N)nc2ccccc21	5%	0%	-8%	-15%	-2%	1
Brc1c(CSc2nncn2-c2ccccc2)nc2ncccn12	-3%	4%	0%	-4%	10µM*	-2
CC1=C(C(=O)Nc2ccccc2)C(c2ccc3c(c2)OCO3)C2=C(CCCC2=O)N1 (stereo not given)	-7%	0%	-7%	-22%	-26%	1
Cc1c(C(=O)NCc2ccccc2)oc2c1-c1[nH]ncc1CC2	/	/	0%	/	25µM*	/
SMILES	PKM2 act	USP2a inh	Pin1 inh	a7 integrin act	ClpP mod	IL-2 act
CC(C)CCN1C(=O)c2ccc(C(=O)NCc3ccccn3)cc2C1=O	/	0%	2%	11%	32µM*	2
Nc1c(C(=O)Nc2ccccc2F)sc2nc(-c3ccco3)ccc12	3%	4%	?	26%	28µM*	8
CCOC(=O)N1CCN([N+]([O-])=NOc2cc(O/N=[N+](\[O-])N(CC)CC)c([N+](=O)[O-])cc2[N+](=O)[O-])CC1	/	/	-8%	/	/	/
O=C(OCC#CCSc1nnc(-c2cccc3ccccc23)o1)c1ccc(Cl)c(C(F)(F)F)c1	/	/	0%	/	/	/
CCOc1ccccc1NC(=O)NNC(=O)c1ccc2ccccc2c1	-4%	-1%	0%	-36%	32µM*	-1
CCN(CC)C(=O)Sc1cccc2cccnc12	2%	1%	1%	19%	28µM*	-1
COc1ccccc1CNC(=O)c1ccccc1N	7%	9%	-5%	24%	10µM*	4
Cc1ccc(S(=O)(=O)c2nc(-c3ccccc3Cl)oc2N2CCCCCC2)cc1	/	/	3%	/	18µM*	/
Cc1ccc(N(C(=O)COc2ccccc2C)S(=O)(=O)c2ccc(Cl)cc2)cc1	/	/	1%	/	0.71µM*	/
CC(=O)O[C@@H]1[C@@H](O)CN[C@@H]1Cc1ccccc1	/	/	-13%	/	/	/
c1ccc(-c2cc3ccccc3nc2N2CCCC2)cc1	-2%	0%	0%	-20%	28µM*	-3
Cc1ccc(C2Nc3cccc4cccc(c34)N2)s1	0%	1%	-1%	3.2µM*	-4%	0
C=CCNc1nc(N2CCCC2)nc2ccccc12	8%	-1%	-7%	-43%	32µM*	3
CCC1CCCN1Cn1cnc2c([nH]c3ccc(OC)cc32)c1=O (stereo not given)	16%	3%	-3%	8%	18µM*	3
Cc1ccc(OCC(=O)N(Cc2ccccc2)C(C)C)c([N+](=O)[O-])n1	4%	1%	-1%	-1%	3.2µM*	0
C=CCOc1c(CNc2cccc(C(=O)O)c2)cccc1OCC	-11%	-2%	5%	-12%	32µM*	2
COc1cccc(Cn2cnc(-c3ccccc3OC)c2-c2ccco2)c1	/	/	/	/	-18%	0
Cc1ccnc(-n2c(C)cc(/C=N/NC(=O)COc3cccc4cccnc34)c2C)c1	3%	-2%	-5%	-25%	14µM*	-1
COc1ccc(NC(=O)c2sc3nc4c(cc3c2N)CCCCCC4)cc1Cl	/	/	3%	/	13µM*	/
CC#CCN1c2ccccc2[C@]23C[C@@H](C(=O)OC)N(S(=O)(=O)c4ccc(Br)cc4)C2=NC(C(=O)OC)=C(C(=O)OC)[C@H]13	0%[11.5 µM]	/	/	/	/	/
Oc1ccc(Nc2nc(-c3ccccc3)nc3ccccc23)cc1	/	-7%	3%	?	-5%	-4
CCOC(=O)c1[nH]c2ccc(OC)cc2c1NC(=O)c1cccc(OC)c1	0%	-1%	?	8%	-7%	-2
CC[N+](C)(C)c1ccc(/C=C/c2ccncc2)cc1	/	/	/	/	0%	/
